# This is part of a sample that, as a whole, favours compounds with a hit. Of some 79,000 tested, about 15% had one in any assay. Values without a mark were called inactive. Active and inactive are the calls of the source. Rule as the data show it: active = growth inhibition above about 70%; inactive = the rest.
# Experiment: NCI Yeast Anticancer Drug Screen. Data for the sgs1 mgt1 strain (AID 161);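 also: 0% = growth of cultures given vehicle only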
# Details: S. cerevisiae sgs1 mgt1 strain, at 50.0 µM, active compounds read high
# Method in brief: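 Compounds are added to genetically altered yeast, and growth is compared with cultures given vehicle alone to give percent inhibition.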
row,SMILES,growth inhibition
1,CCSCC1(c2ccc(OC)cc2)NC(=O)NC1=O (centres undefined),7.6%
2,CCN(CC)CC(C)(C)C(O)c1ccc(OC)c2ccccc12 (centres undefined),17.9%
3,CCC(CC)=C(c1ccc(C)cc1)c1ccc(C)cc1,-1.9%
4,Oc1cc(CN2COc3ccccc32)c(O)cc1CNC1CCCCC1,-25.6%
5,OCCN(/N=C\c1ccc2ccccc2c1)C1=NCCN1,-22.1%
6,C=CCOCCC(OCC=C)OCC=C,4.4%
7,COC(=O)C(=O)C(C(=O)C(=O)Nc1ccc(C)cc1C)c1nc2ccc(Cl)cc2[nH]c1=O (centres undefined),9.2%
8,Cc1[nH]c(=O)[nH]c(=O)c1NC=O,-8.85%
9,c1ccc(C[n+]2cccc3ccccc32)cc1,-7.1%
10,COC(=O)c1ccc(N(C)CC/C(CNc2nc(N)[nH]c(=O)c2[N+](=O)[O-])=N\NC(N)=O)cc1,-2.4%
11,CCSC(C(O)C(O)C(O)C(O)CO)n1cnc2c(SC)ncnc21 (centres undefined),1.05%
12,CN(c1nc(=[N+](C)C)ss1)C1CCCCC1,16.1%
13,CC1=CC(=O)Nc2ccccc2S1,59.2%
14,O=C(CC(=O)c1ccc(Cl)s1)C(=O)NC1C2CC3CC(C2)CC1C3 (centres undefined),7.9%
15,CCCCCCOC(=O)NC1c2ccccc2Oc2ccccc21,10.1%
16,CC[O-].CC[O-].O=C1c2ccccc2C(=O)c2c(O)ccc([O-])c21.O=C1c2ccccc2C(=O)c2c(O)ccc([O-])c21.[Ti+4],-3.45%
17,O=C(Nc1cc(Cl)c(I)cc1Cl)C(F)(F)F,29.7%
18,C[N+]1(C)C2Cc3ccccc3C1Cc1ccccc12,11.4%
19,Cc1ccnc(SCC(=O)O)n1,5.45%
20,CO/[N+]([O-])=C\C(=O)N/C=C/C(=O)O,7.3%

row,SMILES,growth inhibition
1,CC(C)(CCCCC(C)(C)C1NC(=O)N1)C1NC(=O)N1,-67.9%
2,CCCC(O)c1ccccc1C (centres undefined),1.4%
3,CC(NC(=O)C(N)CC(=O)O)NC(=O)C1CCC1 (centres undefined),-19.2%
4,Nc1nc(=O)[nH]c2n[nH]nc12,6.7%
5,CC/C(=C/CO)c1ccccc1,17.6%
6,CN(C)c1ccc(/C=C2\CCc3ccccc3C2=O)cc1Br,-13.9%
7,CCc1ccc(NS(=O)(=O)c2ccc3ccccc3c2)cc1,96.9% (active)
8,NS(=O)(=O)c1ccc(NC2=CC(=O)C(=O)c3ccccc32)cc1,-21.4%
9,Cc1ccc(C(=O)C[N+]2(C)CCOCC2)cc1,16.6%
10,COc1cc(/C=N/N=C(\N)NO)cc(OC)c1OC,2.4%
11,COc1ccc(Nc2cc(N)nc(N)n2)c(=S)[nH]1,-5.15%
12,Cc1cccc(NC(=O)/C=C/c2ccccc2)n1,-4.3%
13,N#CCOc1ccc(/C=C/C(=O)c2ccc(Cl)cc2)cc1,-23.1%
14,COc1cc(/C=C\C(=O)c2cccc([N+](=O)[O-])c2)cc(OC)c1OC,13.9%
15,Cc1cccc(CC(CC(=O)O)C(=O)O)c1 (centres undefined),-1.85%
16,CCOC(=O)c1c(NN)n[nH]c1C,24.4%
17,CCCCOC(=O)c1cc2ccccc2oc1=O,25.1%
18,C=C(C)CCCC(C)C(O)C=O (centres undefined),1.55%
19,COC1OC2COC(c3ccccc3)OC2C2C1N2C(=S)SC (centres undefined),-2.7%

# Source: PubChem BioAssay (NCI)
